A selection: hits, their analogues and other compounds. The true share with any hit is near 5.3%.
Tau ThT inhib: qHTS for Inhibitors of Tau Fibril Formation, Thioflavin T Binding | 270,000 compounds, 2.1% hits | AID 1460, 2008 | recombinant tau K18 P301L, heparin-induced fibrillization, ThT fluorescence | Potency, µM (doses to about 57.4 µM), without a hit: at the top dose activity, negative = inhibition, hits mostly inhibitors | Microtubule-associated protein tau (Homo sapiens), P10636; further: potency means the concentration at half of the fitted maximal effect; nearly all actives have a fitted effect of over 55% in size
Target sequence (P10636 561-689 P618L limits assumed): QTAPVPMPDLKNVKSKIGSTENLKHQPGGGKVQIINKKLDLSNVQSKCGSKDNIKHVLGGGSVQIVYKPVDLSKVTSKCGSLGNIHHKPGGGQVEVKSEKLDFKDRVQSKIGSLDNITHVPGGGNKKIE
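K18 P301L tau (15 uM + 0.24 uM Alexa 594-tagged), heparin 20 uM, NaOAc pH 7, 6 h 37 C; ThT 30 uM, 1 h RT, ex 450/em 510 nm.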
Sfp inh: qHTS Assay for Inhibitors of Bacillus subtilis Sfp phosphopantetheinyl transferase (PPTase); 4'-phosphopantetheinyl transferase ffp (Bacillus subtilis), Q9F4F7; Biochemical Sfp PPTase activity, qHTS; Potency, µM, without a hit: largest response in the series, negative = inhibition, most hits filed as inhibitors; 310,000 compounds, 3.5% hits; AID 1490, 2009;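 further: the enzyme is Sfp with the accession as filed and its product quenches rhodamine fluorescence; potency means the concentration at half of the fitted maximal effect; 0% = enzyme reaction without inhibitor and -100% = no enzyme wells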
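Step 1, compound plus 15 nM Sfp-PPTase, 15 min, room temperature. Step 2, add rhodamine-CoA (5 uM) and BHQ-2-YbbR (12.5 uM). Step 3, read 525/598 nm fluorescence at 0 and 30 min.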
Tau fluor counter: Counterscreen qHTS for Inhibitors of Tau Fibril Formation, Fluorescence Polarization. tau K18 P301L (four-repeat tau fragment) Alexa594 fluorescence, heparin fibrillization. Potency, µM (doses to about 57.7 µM), without a hit: top-dose activity change, negative = decrease. 280,000 compounds, 0.93% hits. AID 1463, 2008; further: potency means the concentration at half of the fitted maximal effect; nearly all actives have a fitted effect of over 55% in size
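Human K18 P301L tau (15 uM unlabeled plus 0.24 uM Alexa 594-labeled, final) in 100 mM sodium acetate pH 7 was mixed with compound and 20 uM heparin and incubated 6 hr at 37 C.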
KDM4E inh: qHTS Assay for Inhibitors of Human Jumonji Domain Containing 2E (JMJD2E) | Lysine-specific demethylase 4E (Homo sapiens), B2RXH2 | JMJD2E catalytic domain, FDH-coupled NADH fluorescence (FDH is formaldehyde dehydrogenase) | AID 2147, 2009 | Potency, µM (titrated, usually from 57.1 µM), inactives show at the top dose activity change, negative = inhibition, usual class: inhibitors | 230,000 compounds, 1.6% hits; active means well fitted inhibition curve with a large enough effect, not every such curve was filed as active; inconclusive means small, poorly fitted or top-dose-only effect, or another doubt; inactive means no such curve, though single readings can be large or run the other way;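 further: potency means the concentration at half of the fitted maximal effect; 0% = wells with enzyme and -100% = buffer wells without enzyme; nearly all actives have a fitted effect of over 50% in size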
Target sequence (B2RXH2 1-337 limits assumed): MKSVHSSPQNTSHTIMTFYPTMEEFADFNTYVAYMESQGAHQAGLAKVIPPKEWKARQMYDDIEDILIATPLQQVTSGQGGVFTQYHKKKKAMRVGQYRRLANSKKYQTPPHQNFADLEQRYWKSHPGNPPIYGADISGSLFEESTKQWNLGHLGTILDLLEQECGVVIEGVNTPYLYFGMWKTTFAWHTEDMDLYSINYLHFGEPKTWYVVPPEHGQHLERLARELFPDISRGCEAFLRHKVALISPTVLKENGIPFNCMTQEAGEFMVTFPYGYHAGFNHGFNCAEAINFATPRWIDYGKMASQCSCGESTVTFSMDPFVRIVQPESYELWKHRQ
Tau fibril FP: qHTS for Inhibitors of Tau Fibril Formation, Fluorescence Polarization; Microtubule-associated protein tau (Homo sapiens), P10636; K18 P301L tau heparin fibrillization, Alexa594 FP, 6 h; Potency, µM (highest dose often 57.7 µM), for the others: at the top dose activity, negative = inhibition, usual class: inhibitors; 280,000 compounds, 0.39% hits; AID 1468, 2008; further: potency means the concentration at half of the fitted maximal effect; nearly all actives have a fitted effect of over 55% in size
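Steps: dispense K18 P301L tau (15 uM plus 0.24 uM Alexa 594 tracer, final) in pH 7 sodium acetate; add compound; add heparin (20 uM final); incubate 6 hr, 37 C; add ThT (30 uM final); after 1 hr ambient, read FP.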
FBPA coupling cs: qHTS Assay for Inhibitors of Fructose-1,6-bisphosphate Aldolase from Giardia Lamblia: Coupling assay counterscreen; coupling enzyme system counterscreen, AmpLite Red fluorescence; 290,000 compounds, 0.67% hits; activity change, negative = inhibition, % at 58.2 µM, hits read low; in the data active means activity change below about -30%
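Fluorescence at 525 nm excitation and 598 nm emission measured inhibition of the coupled detection system without aldolase. Compounds (at 57.5 uM final) were preincubated 10 min at room temperature with coupling enzyme reagent before a 20 min substrate/AmpLite Red step.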
* hit, by the source's call; ! = not active in a repeat; [ ] = remark or other dose. Unless noted, the call rests on the fitted dose curve; in most records, active means well fitted curve in the direction sought with a large enough effect; inconclusive means small, poorly fitted or top-dose-only effect, or another doubt; inactive means no such curve, though single readings can be large; an effect the other way counts as inactive or inconclusive. Unless noted, on the % scale 0 is the no-effect control and ±100 the full control effect.

For CCOc1ccc(C(=O)Nc2cccc(-c3nc4cc(Cl)cc(Cl)c4o3)c2)cc1 the results were Tau ThT inhib -0.4%, Tau fluor counter -5.3% and Tau fibril FP 2.7%.
Screening CC(C)(C)c1cc(CCC(=O)NNC(=S)NC(=O)c2ccccc2)cc(C(C)(C)C)c1O returned Tau ThT inhib -11.9%, Sfp inh 56.2µM*, Tau fluor counter -15.0%, KDM4E inh -12.5%, Tau fibril FP -3.7% and FBPA coupling cs 0.3.
For Cc1ccc2c3c1C1(C(=O)N3C(C)(C)CC2C)C(C#N)=C(N)Oc2cc(O)ccc21 (stereo unspecified) the results were Tau ThT inhib -12.7%, Sfp inh -5.3%, Tau fluor counter -21.7%, KDM4E inh -1.0%, Tau fibril FP 1.5% and FBPA coupling cs -0.3.
`CCOC(=O)c1cc(-c2ccc(F)cc2)n(CCC(=O)NCCc2ccc(C)cc2)c1C` gave Tau ThT inhib -14.9%, Tau fluor counter -14.8% and Tau fibril FP 9.0%.
For NC1=NC(c2cn(-c3ccccc3)nc2-c2cccs2)n2c(nc3ccccc32)N1 (stereo unspecified) the results were Tau ThT inhib -1.4%, Sfp inh 44.7µM*, Tau fluor counter -30.0%, KDM4E inh -14.2%, Tau fibril FP 5.7% and FBPA coupling cs -0.6.
Screening CCc1cccc(C)c1NC(=O)Cn1nnc(-c2nc(-c3ccccc3F)no2)c1N returned Tau ThT inhib 7.4%, Tau fluor counter 6.2% and Tau fibril FP -4.0%.
Cc1cc(N)ccc1-n1c(C)ccc1C was read as Tau ThT inhib 14.1µM*, Sfp inh -8.8%, Tau fluor counter -28.9%, KDM4E inh inconclusive, Tau fibril FP inconclusive and FBPA coupling cs -14.8.
`COc1ccccc1C(=O)NC1(C(F)(F)F)C(=O)Nc2c1c(=O)[nH]c(=O)n2-c1ccc(F)cc1` (stereo unspecified) gave Tau ThT inhib -11.0%, Tau fluor counter -16.1% and Tau fibril FP 3.4%.
Screening CN1CCN(c2cc3c(c4c2[nH]c2ccccc24)C(=O)CC(C)(C)C3)CC1 returned Tau ThT inhib inconclusive, Sfp inh inconclusive, Tau fluor counter 14.1µM*[quencher], KDM4E inh inconclusive, Tau fibril FP inconclusive and FBPA coupling cs -10.2.
Screening CCc1cccc2c1NC1(CCCC1)CC2C (stereo unspecified) returned Tau ThT inhib inconclusive, Sfp inh 56.2µM*, Tau fluor counter -22.4%, KDM4E inh inconclusive, Tau fibril FP -10.4% and FBPA coupling cs -4.1.
For Oc1ccc(/C=N/Nc2nc(-c3cccnc3)nc3ccccc23)c(O)c1 the results were Tau ThT inhib 2.24µM*, Sfp inh -12.8%, Tau fluor counter 11.2µM*[quencher], KDM4E inh 22.4µM*, Tau fibril FP inconclusive and FBPA coupling cs -4.7.
For CCOC(=O)C1=C(CSc2nc(-c3ccncc3)ccc2C#N)OC(N)=C(C#N)C1c1ccc(OC)cc1 (stereo unspecified) the results were Tau ThT inhib inconclusive, Sfp inh inconclusive, Tau fluor counter inconclusive, KDM4E inh -12.7%, Tau fibril FP -4.6% and FBPA coupling cs -7.9.
`O=C(CSc1nnc(-c2ccc(Br)o2)n1Cc1ccccc1)c1ccccc1F` gave Tau ThT inhib -16.2%, Sfp inh 35.5µM*, Tau fluor counter -3.3%, KDM4E inh 4.6%, Tau fibril FP -7.5% and FBPA coupling cs 5.6.
For COc1ccccc1CCn1c(=O)c(-c2cccs2)nc2cncnc21 the results were Sfp inh 3.2% and FBPA coupling cs -4.1.
N[C@@H](COP(=O)(O)O)C(=O)O was read as Tau ThT inhib -10.2%, Sfp inh 39.8µM*!, Tau fluor counter -11.4%, KDM4E inh 1.5%, Tau fibril FP 8.0% and FBPA coupling cs -0.5.
NC(=O)CC(NC(=O)c1ccc(Br)cc1)c1ccc(NCCc2ccc(F)cc2)c([N+](=O)[O-])c1 (stereo unspecified) was read as Tau ThT inhib inconclusive, Sfp inh -11.5%, Tau fluor counter -23.8%, KDM4E inh -0.9%, Tau fibril FP -14.6% and FBPA coupling cs 1.3.
Screening NC1(C(=O)O)CC1 returned Tau ThT inhib -5.9%, Sfp inh 56.2µM*, Tau fluor counter -9.9%, KDM4E inh inconclusive, Tau fibril FP -5.9% and FBPA coupling cs -1.3.
Screening CC(C)(C)C(=O)Oc1ccc(S(=O)(=O)Nc2ccccc2C(=O)NCC(=O)O)cc1 returned Sfp inh -1.7%.
Cc1ccc(-c2nc3ncccn3c2NC2CCCCC2)o1 was read as Tau ThT inhib -19.6%, Sfp inh 44.7µM*, Tau fluor counter -17.1%, KDM4E inh -2.4%, Tau fibril FP 6.4% and FBPA coupling cs 2.9.
CCOC(=O)C1=C(O)c2ccccc2C(=O)/C1=C\c1ccc(C)cc1 was read as Tau ThT inhib 14.1µM*, Sfp inh 11.2µM*, Tau fluor counter -16.2%, KDM4E inh inconclusive, Tau fibril FP inconclusive and FBPA coupling cs -51.0*.
CCOCCCn1c(SCC(=O)NCc2ccco2)nc2c(sc3ccccc32)c1=O was read as Tau ThT inhib inconclusive, Sfp inh 22.4µM*, Tau fluor counter -25.2%, KDM4E inh inconclusive, Tau fibril FP -7.8% and FBPA coupling cs -2.1.
Screening O=C(CN1C(=O)COc2ccc(S(=O)(=O)NC3CCCC3)cc21)NCc1ccc(Cl)cc1 returned Tau ThT inhib 16.0%, Tau fluor counter -9.8% and Tau fibril FP 0.9%.
CCN(CC)CCCN(c1ccccc1)C1Cc2ccccc2C1 was read as Sfp inh -6.1%.
O=[N+]([O-])c1ccc(Nc2ccc3ccccc3c2)nc1 was read as Tau ThT inhib 1.26µM*, Sfp inh -2.9%, Tau fluor counter inconclusive, KDM4E inh 2.2%, Tau fibril FP -8.9% and FBPA coupling cs -0.5.

Assay outcomes (PubChem BioAssay)
